Experimental data taken from PubChem BioAssay (Tox21).
Values without a mark were called inactive. Results filed as inconclusive are left out. Entries that show only a call come without a potency. Calls of active or inactive are those of the source. Unless noted, calls follow the shape of the dose curve; as a rule, active = well fitted curve in the direction sought with a large enough effect in the repeat runs; inconclusive = weak or mixed curves; inactive = no such curve, though single readings can be large; an effect the other way counts as inactive or inconclusive.

Assays:
[1] = qHTS assay to identify small molecule agonists of the sonic hedgehog signaling (Shh) pathway (AID 1259368; calls by dose curve;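 also: NIH/3T3-derived 3T3Gli1-Luc cells carrying a stable Gli1-driven firefly luciferase reporter; series mostly up to about 92 µM; nearly all actives have a fitted effect of over 15% in size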)
Method in brief: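 3T3Gli1-Luc (NIH/3T3 clone, stable Gli1-Luc); 4 hr pre-incubation, then cpd in DMSO 24 hr, 37 C/5% CO2; luciferase reagent 30 min RT; luminescence.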

[2] = qHTS assay to identify small molecule antagonists of the sonic hedgehog signaling (Shh) pathway (AID 1259369; calls by dose curve; also: nearly all actives have a fitted effect of over 45% in size; also: potency is read from the fitted curve at half-maximal effect)
Method in brief: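 3T3Gli1-Luc, conditioned-medium-stimulated, 24hr cpd, 37C/5% CO2; Gli1-driven firefly Luc luminescence after 30min RT with luciferase reagent. Cells plated 4hr before cpd.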

[3] = target: Estrogen receptor beta (Homo sapiens) (UniProt Q92731); experiment: qHTS assay to identify small molecule agonists of the estrogen receptor beta (ER-beta) signaling pathway (AID 1259377; active = well fitted activation curve with a large enough effect in the signal ratio in the repeat runs, not every such curve was filed as active; the % refers to the signal ratio)
Method in brief: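 ER-beta-UAS-bla HEK293T cells in medium with 2% charcoal-stripped FBS were exposed to compounds for 16 h at 37C. Beta-lactamase reporter activity was read as fluorescence after 2 h with LiveBLAzer B/G FRET substrate at room temperature.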

[4] = qHTS assay to identify small molecule agonists of the estrogen receptor beta (ER-beta) signaling pathway - cell viability counter screen (AID 1259380); also: nearly all actives have a fitted effect of over 30% in size; also: potency is read from the fitted curve at half-maximal effect
Method in brief: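 HEK293T ER-beta-UAS-bla; 2% CS-FBS; 6 hr pre-plate, 16 hr cpd at 37C/5% CO2; LiveBLAzer read first, then CellTiter-Glo 30 min RT, luminescence.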

[5] = target: Androgen receptor (Homo sapiens) (UniProt P10275); experiment: qHTS assay to identify small molecule agonists of the androgen receptor (AR) signaling pathway in the presence of an antagonist (AID 1259381; calls by dose curve; also: nearly all actives have a fitted effect of over 15% in size)
Method in brief: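 MDA-kb2 cells, 3,000/well, rested 5hr at 37C/0% CO2 → nilutamide 3.0uM final or buffer → compounds, 15 conc. → 16hr at 37C → ONE-Glo, 30min RT → luminescence.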

[6] = target: Estrogen receptor (Homo sapiens) (UniProt P03372); experiment: qHTS assay to identify small molecule agonists of the estrogen receptor alpha (ER-alpha) signaling pathway in the presence of an antagonist (AID 1259383; calls by dose curve; also: top concentration of the series differs between compounds; nearly all actives have a fitted effect of over 15% in size)
Method in brief: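 VM7Luc4E2, endog. ER-alpha + 4×ERE-luc; charcoal-stripped FBS, phenol red-free, 5 d; 24hr plating; +10.0nM ICI-182,780 (final); cpds 15 conc, 22hr, 37C/5% CO2; ONE-Glo luminescence.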

[7] = qHTS assay to identify small molecule agonists or antagonists of the thyroid stimulating hormone receptor (TSHR) signaling pathway - wild type cell line counter screen (AID 1259384; calls by dose curve)
Method in brief: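 Counter screen in untransfected Hek293: compounds (15-point titration, triplicate) plus phosphodiesterase inhibitor Ro20-1724 added after 18 h plating; 30 min RT. Intracellular cAMP via competitive d2/cryptate immunoassay, 1 h incubation.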

[8] = target: Thyrotropin receptor (Homo sapiens) (UniProt P16473); experiment: qHTS assay to identify small molecule antagonists of the thyroid stimulating hormone receptor (TSHR) signaling pathway (AID 1259385; calls by dose curve; also: nearly all actives have a fitted effect of over 20% in size)
Method in brief: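 Antagonist mode: compound-treated TSHR-expressing HEK293 cells were stimulated with 1.5 ng/mL TSH (final) in presence of Ro20-1724 for 30 min at RT. HTRF cAMP detection after 1 h; each compound tested at 15 concentrations, triplicate.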

[9] = qHTS assay to identify small molecule agonists of the estrogen receptor alpha (ER-alpha) signaling pathway in the presence of an antagonist - cell viability counter screen (AID 1259386);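 also: series mostly up to about 92 µM; cells exposed to compounds for 22 h at 37 °C before the viability read; nearly all actives have a fitted effect of over 30% in size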
Method in brief: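 VM7Luc4E2, stripped-serum pre-culture 5 d; 24hr plating; +ICI-182,780 10.0nM final; cpds 15 conc, 22hr, 37C/5% CO2; CellTiter-Fluor added at 21hr, fluorescence 1hr later.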

[10] = target: Progesterone receptor (Homo sapiens) (UniProt P06401); experiment: qHTS assay to identify small molecule agonists of the progesterone receptor (PR) signaling pathway (AID 1346784; calls by dose curve; also: nearly all actives have a fitted effect of over 30% in size)
Method in brief: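 PR-UAS-bla HEK 293T cells (beta-lactamase reporter under UAS) in 2% charcoal-stripped FBS, dosed with 23 nL compound after 6 hr, incubated 16hr at 37C. LiveBLAzer B/G FRET substrate added, fluorescence read after 2 hours.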

[11] = qHTS assay to identify small molecule antagonists of the progesterone receptor (PR) signaling pathway - cell viability counter screen (AID 1346798); also: series mostly up to about 92 µM; nearly all actives have a fitted effect of over 50% in size
Method in brief: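 PR-UAS-bla HEK293T cells, 3,000/well in 2% charcoal-stripped FBS medium, dosed with compounds plus R5020 agonist and incubated 16 h at 37C. Viability then measured in the same wells by CellTiter-Glo luminescence after 30 min at RT.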

[12] = qHTS assay to identify small molecule agonists of the progesterone receptor (PR) signaling pathway - cell viability counter screen (AID 1346799; calls by dose curve; also: nearly all actives have a fitted effect of over 45% in size)
Method in brief: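 Counter screen in the PR-UAS-bla HEK293T wells (2% charcoal-stripped FBS, 16 h compound exposure at 37 C) after the bla read. CellTiter-Glo added, 30 min at room temperature, luminescence read as cell viability.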

[13] = qHTS assay to identify small molecule antagonists of the TGF-beta/Smad signaling pathway - cell viability counter screen (AID 1346824); also: nearly all actives have a fitted effect of over 50% in size
Method in brief: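 Cytotoxicity counter-screen run in the same wells as the beta-lactamase Smad reporter read: CellTiter-Glo luminescence after 30 min at room temperature. HEK 293T SBE-bla cells had 5 hr compound exposure at 37 C with TGF-beta1 (0.25 ng/mL stock).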

[14] = qHTS assay to identify small molecule agonists of the TGF-beta/Smad signaling pathway - cell viability counter screen (AID 1346829); also: top concentration of the series differs between compounds; nearly all actives have a fitted effect of over 45% in size
Method in brief: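 Luminescence from CellTiter-Glo, read after a 30 min room-temperature incubation, gives cell viability of SBE-bla HEK 293T cells treated 5 hr with compounds at 37 C.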

[15] = target: Thyrotropin-releasing hormone receptor (Homo sapiens) (UniProt P34981); experiment: qHTS assay to identify small molecule antagonists of the thyrotropin-releasing hormone receptor (TRHR) signaling pathway (AID 1346877; active = well fitted inhibition curve with a large enough effect in the repeat runs, not every such curve was filed as active; also: series mostly up to about 51 µM)
Method in brief: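 Intracellular calcium fluorescence, read kinetically every second over 3 min, reports TRH-evoked signalling in HEK293 cells carrying TRHR. Test compounds were added 5 min ahead of a 1 nM TRH challenge.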

[16] = qHTS assay to identify small molecule agonists of the androgen receptor (AR) signaling pathway in the presence of an antagonist - cell viability counter screen (AID 1259379);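 also: MDA-kb2 human breast cancer cells carrying an MMTV luciferase reporter; series mostly up to about 92 µM; nearly all actives have a fitted effect of over 25% in size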
Method in brief: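 Cells: MDA-kb2 (MMTV-luc, AR and GR elements), 3,000/well, 5 hr settle. Added: nilutamide 3.0uM final, then compounds (15 conc.). Incubation: 16 hr, 37C, no CO2. Read-out: CellTiter-Fluor, 1 hr, fluorescence.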

[17] = qHTS assay to identify small molecule antagonists of the estrogen receptor beta (ER-beta) signaling pathway - cell viability counter screen (AID 1259382);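 also: HEK293T cells carrying ER-beta-UAS-bla reporter stimulated with estradiol; series mostly up to about 92 µM; nearly all actives have a fitted effect of over 55% in size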
Method in brief: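 Cells: ER-beta-UAS-bla HEK293T, 2,000/well, 2% CS-FBS, 6 hr settle. Cpd + E2 (1nM final), 16 hr, 37C/5% CO2. Bla FRET substrate 2 hr RT, then CellTiter-Glo 30 min RT, luminescence.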

[18] = target: Progesterone receptor (Homo sapiens) (UniProt P06401); experiment: qHTS assay to identify small molecule antagonists of the progesterone receptor (PR) signaling pathway (AID 1346795; active = well fitted inhibition curve with a large enough effect in the signal ratio in the repeat runs, not every such curve was filed as active; the % refers to the signal ratio)
Method in brief: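 PR-UAS-bla HEK293T cells with beta-lactamase reporter under UAS control, in 2% charcoal-stripped FBS, treated with compounds plus 1 nM promegestone (R5020, final) for 16 hr at 37C. Read-out: FRET beta-lactamase substrate fluorescence after 2 hr at room temperature.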

[19] = qHTS assay to identify small molecule agonists of the TGF-beta/Smad signaling pathway (AID 1346859; active = well fitted activation curve with a large enough effect in the signal ratio in the repeat runs, not every such curve was filed as active; the % refers to the signal ratio; also: series mostly up to about 77 µM)
Method in brief: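 SBE-bla HEK293T cells plated overnight, then compound exposure for 5 h at 37 C. Beta-lactamase reporter read with LiveBLAzer B/G FRET substrate after 2 h at room temperature, fluorescence at 405 nm excitation, 460/530 nm emission.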

[20] = target: Estrogen receptor beta (Homo sapiens) (UniProt Q92731); experiment: qHTS assay to identify small molecule antagonists of the estrogen receptor beta (ER-beta) signaling pathway (AID 1259378; active = well fitted inhibition curve with a large enough effect in the signal ratio in the repeat runs, not every such curve was filed as active; the % refers to the signal ratio)
Method in brief: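 Antagonist mode: compounds added to beta-lactamase reporter HEK293T ER-beta-UAS cells stimulated with E2 (1nM final), 16 hr at 37C. LiveBLAzer B/G FRET substrate, 2 hours room temperature, fluorescence read-out.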

Estrogen receptor (Homo sapiens), sequence (P03372 whole entry, looked up): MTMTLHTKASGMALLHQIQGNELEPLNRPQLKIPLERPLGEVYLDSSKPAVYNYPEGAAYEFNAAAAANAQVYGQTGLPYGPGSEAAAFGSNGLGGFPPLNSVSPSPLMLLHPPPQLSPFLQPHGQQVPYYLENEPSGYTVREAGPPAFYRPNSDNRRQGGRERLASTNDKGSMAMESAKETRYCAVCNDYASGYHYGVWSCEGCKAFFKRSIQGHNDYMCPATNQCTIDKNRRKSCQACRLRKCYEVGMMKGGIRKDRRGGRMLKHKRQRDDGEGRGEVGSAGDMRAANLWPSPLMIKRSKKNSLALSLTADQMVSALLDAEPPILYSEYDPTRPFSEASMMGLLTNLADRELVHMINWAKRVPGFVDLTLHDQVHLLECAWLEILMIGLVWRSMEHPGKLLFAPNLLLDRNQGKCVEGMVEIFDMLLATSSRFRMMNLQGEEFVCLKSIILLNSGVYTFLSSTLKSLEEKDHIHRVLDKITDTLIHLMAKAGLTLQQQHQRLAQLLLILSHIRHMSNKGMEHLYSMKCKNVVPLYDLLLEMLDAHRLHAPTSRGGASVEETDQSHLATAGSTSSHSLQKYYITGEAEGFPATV
Thyrotropin-releasing hormone receptor (Homo sapiens), sequence (P34981 whole entry, looked up): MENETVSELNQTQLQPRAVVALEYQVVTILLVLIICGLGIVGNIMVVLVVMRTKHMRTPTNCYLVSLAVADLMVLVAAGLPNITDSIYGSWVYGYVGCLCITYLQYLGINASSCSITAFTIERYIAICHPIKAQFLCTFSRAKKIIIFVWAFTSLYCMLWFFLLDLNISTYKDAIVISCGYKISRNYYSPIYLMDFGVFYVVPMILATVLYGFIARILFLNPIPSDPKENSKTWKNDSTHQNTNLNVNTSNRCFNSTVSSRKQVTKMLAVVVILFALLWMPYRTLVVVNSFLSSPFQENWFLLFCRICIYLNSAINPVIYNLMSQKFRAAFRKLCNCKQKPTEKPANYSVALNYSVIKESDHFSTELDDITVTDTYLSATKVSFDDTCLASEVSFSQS
Thyrotropin receptor (Homo sapiens), sequence (P16473 whole entry, looked up): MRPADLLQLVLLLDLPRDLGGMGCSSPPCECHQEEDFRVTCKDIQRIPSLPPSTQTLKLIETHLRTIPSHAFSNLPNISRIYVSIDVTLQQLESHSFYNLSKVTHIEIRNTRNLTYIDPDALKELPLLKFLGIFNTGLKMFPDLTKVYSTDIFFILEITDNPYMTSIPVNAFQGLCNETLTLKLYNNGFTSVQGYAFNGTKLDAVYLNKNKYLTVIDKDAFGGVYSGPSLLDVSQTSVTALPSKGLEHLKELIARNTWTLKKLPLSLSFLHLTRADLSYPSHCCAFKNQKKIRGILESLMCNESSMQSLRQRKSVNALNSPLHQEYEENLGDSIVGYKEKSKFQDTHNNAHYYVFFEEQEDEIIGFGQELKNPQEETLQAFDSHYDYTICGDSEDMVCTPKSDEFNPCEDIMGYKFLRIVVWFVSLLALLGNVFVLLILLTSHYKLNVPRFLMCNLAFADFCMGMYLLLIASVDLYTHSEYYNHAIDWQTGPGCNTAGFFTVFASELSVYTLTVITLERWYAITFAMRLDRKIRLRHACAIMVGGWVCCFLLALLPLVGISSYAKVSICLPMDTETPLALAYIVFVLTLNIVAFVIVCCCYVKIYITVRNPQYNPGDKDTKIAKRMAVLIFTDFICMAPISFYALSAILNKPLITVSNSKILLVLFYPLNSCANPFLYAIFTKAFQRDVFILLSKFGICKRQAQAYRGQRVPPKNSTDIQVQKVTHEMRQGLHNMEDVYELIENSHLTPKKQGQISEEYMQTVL
Estrogen receptor beta (Homo sapiens), sequence (Q92731 whole entry, looked up): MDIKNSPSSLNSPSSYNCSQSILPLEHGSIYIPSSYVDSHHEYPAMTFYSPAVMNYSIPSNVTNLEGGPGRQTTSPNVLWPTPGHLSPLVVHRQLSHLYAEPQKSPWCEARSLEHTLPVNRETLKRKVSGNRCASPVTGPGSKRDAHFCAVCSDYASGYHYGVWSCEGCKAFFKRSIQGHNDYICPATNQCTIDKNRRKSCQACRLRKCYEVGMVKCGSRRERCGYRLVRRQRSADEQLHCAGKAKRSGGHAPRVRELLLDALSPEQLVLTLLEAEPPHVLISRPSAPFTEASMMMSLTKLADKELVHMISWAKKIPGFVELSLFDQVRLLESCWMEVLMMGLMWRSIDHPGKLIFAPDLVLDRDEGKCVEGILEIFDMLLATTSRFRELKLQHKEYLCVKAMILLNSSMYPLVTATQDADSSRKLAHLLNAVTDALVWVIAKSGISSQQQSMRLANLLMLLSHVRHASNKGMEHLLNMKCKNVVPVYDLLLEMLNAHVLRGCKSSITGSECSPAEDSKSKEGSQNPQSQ
Progesterone receptor (Homo sapiens), sequence (P06401 whole entry, looked up): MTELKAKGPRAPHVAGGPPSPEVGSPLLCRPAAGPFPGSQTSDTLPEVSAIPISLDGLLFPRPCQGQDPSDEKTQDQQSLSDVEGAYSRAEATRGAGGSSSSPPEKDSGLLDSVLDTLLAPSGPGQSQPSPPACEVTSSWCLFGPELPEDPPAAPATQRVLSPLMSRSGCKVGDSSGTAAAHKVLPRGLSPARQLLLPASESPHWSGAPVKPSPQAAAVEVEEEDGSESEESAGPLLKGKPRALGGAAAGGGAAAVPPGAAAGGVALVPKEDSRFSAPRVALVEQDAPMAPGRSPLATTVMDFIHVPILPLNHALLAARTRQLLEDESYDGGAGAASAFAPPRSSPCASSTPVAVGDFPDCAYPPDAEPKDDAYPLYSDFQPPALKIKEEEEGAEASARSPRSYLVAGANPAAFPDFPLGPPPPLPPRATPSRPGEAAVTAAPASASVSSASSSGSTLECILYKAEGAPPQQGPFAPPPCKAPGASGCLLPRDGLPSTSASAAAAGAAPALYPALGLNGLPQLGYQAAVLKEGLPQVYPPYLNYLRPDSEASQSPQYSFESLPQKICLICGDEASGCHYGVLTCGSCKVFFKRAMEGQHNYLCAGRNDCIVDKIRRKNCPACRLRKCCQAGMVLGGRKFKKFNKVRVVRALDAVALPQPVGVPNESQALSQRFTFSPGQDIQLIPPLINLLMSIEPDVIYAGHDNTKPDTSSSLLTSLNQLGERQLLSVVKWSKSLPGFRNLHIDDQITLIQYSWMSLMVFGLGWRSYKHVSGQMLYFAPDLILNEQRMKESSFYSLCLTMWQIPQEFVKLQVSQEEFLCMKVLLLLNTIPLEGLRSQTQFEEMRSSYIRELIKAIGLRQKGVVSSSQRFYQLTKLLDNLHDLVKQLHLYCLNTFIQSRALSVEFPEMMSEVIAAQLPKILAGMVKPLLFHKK
Androgen receptor (Homo sapiens), sequence (P10275 whole entry, looked up): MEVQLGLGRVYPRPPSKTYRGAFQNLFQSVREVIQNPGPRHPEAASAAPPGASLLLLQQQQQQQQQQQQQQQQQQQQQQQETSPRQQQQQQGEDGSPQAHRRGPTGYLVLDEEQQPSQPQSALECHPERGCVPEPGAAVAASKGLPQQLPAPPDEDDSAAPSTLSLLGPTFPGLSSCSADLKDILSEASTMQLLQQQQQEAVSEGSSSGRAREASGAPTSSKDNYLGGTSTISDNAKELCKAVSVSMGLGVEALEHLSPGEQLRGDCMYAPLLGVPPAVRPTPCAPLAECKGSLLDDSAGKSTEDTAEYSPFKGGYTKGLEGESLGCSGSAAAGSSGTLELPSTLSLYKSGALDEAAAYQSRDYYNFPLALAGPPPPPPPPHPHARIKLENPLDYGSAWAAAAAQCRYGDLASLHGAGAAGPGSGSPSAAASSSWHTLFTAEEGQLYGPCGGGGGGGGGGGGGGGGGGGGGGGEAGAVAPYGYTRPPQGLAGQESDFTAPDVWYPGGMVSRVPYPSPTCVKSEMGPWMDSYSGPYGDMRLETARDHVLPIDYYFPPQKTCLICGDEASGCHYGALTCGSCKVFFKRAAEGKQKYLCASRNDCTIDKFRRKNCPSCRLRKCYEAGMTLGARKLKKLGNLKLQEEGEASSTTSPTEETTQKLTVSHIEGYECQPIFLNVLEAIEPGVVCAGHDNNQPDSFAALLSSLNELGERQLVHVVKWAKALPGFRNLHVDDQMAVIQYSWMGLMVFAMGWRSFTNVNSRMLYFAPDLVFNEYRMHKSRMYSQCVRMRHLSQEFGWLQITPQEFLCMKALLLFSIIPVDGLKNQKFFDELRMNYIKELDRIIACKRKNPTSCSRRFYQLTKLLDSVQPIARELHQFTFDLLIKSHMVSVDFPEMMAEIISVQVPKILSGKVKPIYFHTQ

| SMILES | Potency [1] | Potency [2] | outcome [3] | Potency [4] | Potency [5] | Potency [6] | outcome [7] | Potency [8] | Potency [9] | Potency [10] | Potency [11] | Potency [12] | outcome [13] | outcome [14] | outcome [15] | Potency [16] | outcome [17] | Potency [18] | outcome [19] | Potency [20] |
| --- | --- | --- | --- | --- | --- | --- | --- | --- | --- | --- | --- | --- | --- | --- | --- | --- | --- | --- | --- | --- |
| CC1=C2[C@H](/C=C(\C)C(=O)O)CC[C@@H](C)[C@H]2CC1 | inactive | 56.5 µM (active) | inactive | 25.2 µM (active) | inactive | inactive | inactive | inactive | inactive | inactive | inactive | inactive | inactive | inactive | inactive |  |  |  |  |  |
| CCCOCCC | inactive | inactive |  | inactive |  | inactive | inactive | inactive | inactive | inactive | inactive |  | inactive | inactive | inactive | inactive | inactive | inactive | inactive |  |
| C=C(C)C(=O)OCCOP(=O)(O)O | inactive | inactive |  | inactive |  | inactive | inactive | inactive | inactive |  |  | inactive | inactive | inactive | inactive | inactive | inactive | inactive | inactive | inactive |
| C=CCc1cc(OC)c(O)c(C(=O)NCCO)c1 | inactive | inactive |  | inactive |  | inactive | inactive | inactive | inactive |  | inactive | inactive | inactive | inactive |  | inactive | inactive | inactive | inactive |  |
| CCCNC(C)C(=O)Nc1c(C)csc1C(=O)OC (stereo not given) | inactive | inactive |  | inactive |  | inactive | inactive | inactive | inactive | inactive | inactive | inactive | inactive |  |  | inactive | inactive | inactive | inactive |  |
| Cc1ccc(C(C)C)cc1O | inactive | inactive |  | inactive |  |  | inactive |  | inactive | inactive | inactive | inactive | inactive |  |  | inactive | inactive | inactive | inactive | inactive |
| CCN(CC)CCNC(=O)COc1ccc(Cl)cc1 | inactive | inactive |  | inactive |  | inactive | inactive | inactive | inactive | inactive | inactive | inactive | inactive | inactive |  | inactive | inactive | inactive | inactive |  |
| CCCCC(=O)O[C@]1(C(=O)CO)[C@H](C)C[C@H]2[C@@H]3CCC4=CC(=O)C=C[C@]4(C)[C@@]3(F)[C@@H](O)C[C@@]21C | inactive | inactive |  | inactive |  | inactive | inactive | inactive | inactive |  | inactive |  | inactive |  |  | inactive | inactive | inactive | inactive |  |
